The nature of experiment [1]: qHTS assay to identify small molecule antagonists of the thyroid receptor (TR) signaling pathway - cell viability counter screen (AID 743064). Note: nearly all actives have a fitted effect of over 50% in size. Note: potency is the fitted concentration of half-maximal effect. In a few lines: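 GH3.TRE-Luc cells, 4 h pre-plating; cpd + T3 1 nM final; 37 °C 23.5 h; CellTiter-Fluor 30 min; fluorescence read.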
A short description of experiment [2]: qHTS assay to identify small molecule antagonists of the thyroid receptor (TR) signaling pathway (AID 743065). Note: nearly all actives have a fitted effect of over 55% in size. Note: potency is the fitted concentration of half-maximal effect. In a few lines:
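Antagonism measured as loss of luciferase signal in GH3 cells stably carrying a TRE-luciferase reporter, co-treated with compound and T3 (1 nM final) for 23.5 h at 37 C. Viability was read in the same well by CellTiter-Fluor.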

The test system of experiment [3] is thyroid hormone receptor (rat, GH3 cells). In words: qHTS assay to identify small molecule agonists of the thyroid receptor (TR) signaling pathway (AID 743066; calls by dose curve).
The target in experiment [4] is Estrogen receptor (Homo sapiens) (UniProt P03372). As to the kind of experiment: qHTS assay to identify small molecule antagonists of the estrogen receptor alpha (ER-alpha) signaling pathway (AID 743069; active = well fitted curve in the direction sought with a large enough effect in the signal ratio in the repeat runs, not every such curve was filed as active; the % refers to the signal ratio). Summed up: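 ER-alpha-UAS-bla GripTite HEK293 line; 2% charcoal-stripped FBS overnight; plated, 4 hr 37C/5% CO2; cpd in DMSO + 17beta-estradiol, 18 hr 37C; LiveBLAzer B/G FRET substrate 2 hr RT; fluorescence intensity.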
Estrogen receptor (Homo sapiens), sequence (P03372 whole entry, looked up): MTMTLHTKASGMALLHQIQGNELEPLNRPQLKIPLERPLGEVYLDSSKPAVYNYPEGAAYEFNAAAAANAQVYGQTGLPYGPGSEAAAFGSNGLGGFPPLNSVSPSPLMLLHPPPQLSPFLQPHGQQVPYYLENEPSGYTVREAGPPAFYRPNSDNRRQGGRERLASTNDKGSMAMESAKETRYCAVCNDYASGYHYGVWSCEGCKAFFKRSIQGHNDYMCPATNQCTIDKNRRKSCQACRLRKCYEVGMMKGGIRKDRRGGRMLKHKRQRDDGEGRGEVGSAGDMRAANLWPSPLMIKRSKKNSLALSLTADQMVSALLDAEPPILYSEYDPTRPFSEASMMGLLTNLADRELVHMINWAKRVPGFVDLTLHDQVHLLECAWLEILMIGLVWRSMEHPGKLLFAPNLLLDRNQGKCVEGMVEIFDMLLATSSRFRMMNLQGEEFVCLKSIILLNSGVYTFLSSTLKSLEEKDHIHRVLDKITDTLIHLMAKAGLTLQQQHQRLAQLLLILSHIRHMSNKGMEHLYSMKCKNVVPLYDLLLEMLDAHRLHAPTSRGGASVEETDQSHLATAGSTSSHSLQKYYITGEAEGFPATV

Experiment [5] in a line: qHTS assay to identify small molecule antagonists of the estrogen receptor alpha (ER-alpha) signaling pathway - cell viability counter screen (AID 743074; calls by dose curve;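 note: HEK293 cells carrying ER-alpha-UAS-bla reporter stimulated with 17beta-estradiol; nearly all actives have a fitted effect of over 45% in size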).
The target of experiment [6] is Estrogen receptor (Homo sapiens) (UniProt P03372). As to the kind of experiment: qHTS assay to identify small molecule agonists of the estrogen receptor alpha (ER-alpha) signaling pathway (AID 743075; calls by dose curve;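 note: HEK293 GripTite cells with ER-alpha and UAS-driven beta-lactamase reporter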).
The target is the same in experiment [7]. As to the kind of experiment: qHTS assay to identify small molecule agonists of the estrogen receptor alpha (ER-alpha) signaling pathway using the BG1 cell line (AID 743079). Note: nearly all actives have a fitted effect of over 20% in size. The settings on record: BG1Luc4E2 cells, ERE-luciferase agonist, 22 h; activation: at 70.3 µM (top of the series).
The nature of experiment [8]: qHTS assay to identify small molecule antagonists of the estrogen receptor alpha (ER-alpha) signaling pathway using the BG1 cell line (AID 743080; calls by dose curve;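 note: BG1 cells stimulated with 17beta-estradiol alongside compound; nearly all actives have a fitted effect of over 25% in size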). In a few lines:
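Luciferase inhibition measured with ONE-Glo after 30 min at RT in BG1Luc4E2 cells given test compounds and 17beta-estradiol for 21.5 h at 37 C; CellTiter-Fluor viability read in the same wells beforehand.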

Experiment [9] is described as follows: qHTS assay to identify small molecule antagonists of the estrogen receptor alpha (ER-alpha) signaling pathway using the BG1 cell line - cell viability counter screen (AID 743081).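 Note: compound given together with 17beta-estradiol as the ER stimulus; nearly all actives have a fitted effect of over 45% in size.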
Another experiment addresses Aromatase (Homo sapiens) (UniProt P11511). In words: qHTS assay to identify aromatase inhibitors (AID 743083). Note: nearly all actives have a fitted effect of over 55% in size.
Experiment [10] is described as follows: qHTS assay to identify aromatase inhibitors - cell viability counter screen (AID 743084).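 Note: cells stimulated with testosterone during compound exposure; nearly all actives have a fitted effect of over 55% in size.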
For experiment [11], the target named is Aryl hydrocarbon receptor (Homo sapiens) (UniProt P35869). As to the kind of experiment: qHTS assay to identify small molecule that activate the aryl hydrocarbon receptor (AhR) signaling pathway (AID 743085).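 Note: HG2L7.5c1 human HepG2 liver cells with stably integrated DRE-driven firefly reporter; nearly all actives have a fitted effect of over 15% in size.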 Summed up: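 Luminescence read-out: ONE-Glo reagent, 30 min at room temperature, in HG2L7.5c1 HepG2 reporter cells treated 24 h at 37C. Viability was measured beforehand by CellTiter-Fluor fluorescence after 30 min at 37C.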
Aryl hydrocarbon receptor (Homo sapiens), sequence (P35869 whole entry, looked up): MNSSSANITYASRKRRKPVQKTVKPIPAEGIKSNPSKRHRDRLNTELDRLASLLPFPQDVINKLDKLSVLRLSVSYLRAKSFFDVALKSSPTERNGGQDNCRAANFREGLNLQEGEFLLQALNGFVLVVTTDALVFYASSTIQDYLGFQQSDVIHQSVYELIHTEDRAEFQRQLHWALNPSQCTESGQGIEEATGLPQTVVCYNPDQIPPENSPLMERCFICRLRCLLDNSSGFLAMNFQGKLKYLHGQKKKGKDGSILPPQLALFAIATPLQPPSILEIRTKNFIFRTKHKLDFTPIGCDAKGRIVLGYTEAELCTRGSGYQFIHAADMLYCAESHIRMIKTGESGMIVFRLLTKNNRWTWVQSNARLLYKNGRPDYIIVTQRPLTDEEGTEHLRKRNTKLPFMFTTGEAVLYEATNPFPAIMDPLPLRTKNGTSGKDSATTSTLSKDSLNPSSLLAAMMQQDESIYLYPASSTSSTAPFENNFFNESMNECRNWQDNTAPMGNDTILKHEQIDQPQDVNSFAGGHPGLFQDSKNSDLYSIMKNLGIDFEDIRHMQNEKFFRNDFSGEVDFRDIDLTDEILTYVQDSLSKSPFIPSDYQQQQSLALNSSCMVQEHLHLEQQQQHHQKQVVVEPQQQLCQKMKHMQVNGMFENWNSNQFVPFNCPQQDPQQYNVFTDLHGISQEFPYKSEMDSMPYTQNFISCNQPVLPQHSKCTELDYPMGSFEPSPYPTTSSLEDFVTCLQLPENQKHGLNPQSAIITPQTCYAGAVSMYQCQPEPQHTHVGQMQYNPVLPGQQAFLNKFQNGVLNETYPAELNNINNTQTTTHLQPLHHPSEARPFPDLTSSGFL

Experiment [12] in a line: qHTS assay to identify small molecule that activate the aryl hydrocarbon receptor (AhR) signaling pathway - cell viability counter screen (AID 743086).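 Note: HepG2 liver cells carrying the AhR DRE luciferase reporter; nearly all actives have a fitted effect of over 45% in size.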 In a few lines:
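Cytotoxicity counter screen: CellTiter-Fluor signal (30 min, 37 C) in 4000 HepG2 cells/well carrying the DRE-luciferase reporter, following 24 h compound exposure at 37 C.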

The target in experiment [13] is Peroxisome proliferator-activated receptor gamma (Homo sapiens) (UniProt P37231). As to the kind of experiment: qHTS assay to identify small molecule agonists of the peroxisome proliferator-activated receptor gamma (PPARg) signaling pathway (AID 743094; active = well fitted activation curve with a large enough effect in the signal ratio in the repeat runs, not every such curve was filed as active; the % refers to the signal ratio). Summed up:
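Compounds dissolved in DMSO were added to PPARg UAS-bla HEK293H cells for 17 h at 37C, and reporter expression was quantified by fluorescence intensity after 1 h with LiveBLAzer B/G FRET substrate.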

Experiment [14] has the same target. In words: qHTS assay to identify small molecule antagonists of the peroxisome proliferator-activated receptor gamma (PPARg) signaling pathway (AID 743191; calls by dose curve; note: nearly all actives have a fitted effect of over 30% in size). Summed up: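 Beta-lactamase reporter under UAS control in HEK293H PPARg-bla cells; compound treatment 17 h at 37C. Read-out: fluorescence intensity after 1 h room-temperature incubation with LiveBLAzer B/G FRET substrate.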

Experiment [15] in a line: qHTS assay to identify small molecule antagonists of the peroxisome proliferator-activated receptor gamma (PPARg) signaling pathway - cell viability counter screen (AID 743194). Note: nearly all actives have a fitted effect of over 55% in size. The settings on record: Potency: co-treated with 50 nM rosiglitazone unless noted. Summed up: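 Viability was measured as CellTiter-Glo luminescence in GeneBLAzer PPARg UAS-bla HEK293H cells. These cells had been exposed 17 h at 37 C to compounds together with rosiglitazone at 50 nM final, with the beta-lactamase readout taken in the same wells.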

Experiment [16] can be described thus: qHTS assay for small molecule agonists of the antioxidant response element (ARE) signaling pathway (AID 743202; active = well fitted activation curve with a large enough effect in the signal ratio in the repeat runs, not every such curve was filed as active; the % refers to the signal ratio). Summed up:
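Quantitative high-throughput format in HepG2 cells bearing an integrated ARE-beta-lactamase reporter. Compound exposure lasted 16 h at 37 C, and fluorescence was read 2 h after adding LiveBLAzer B/G substrate at room temperature.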

The nature of experiment [17]: qHTS assay for small molecule agonists of the antioxidant response element (ARE) signaling pathway - cell viability counter screen (AID 743203; calls by dose curve; note: nearly all actives have a fitted effect of over 55% in size). In a few lines: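 Following 16 hrs of compound treatment at 37C, HepG2 cells with an ARE-controlled beta-lactamase gene were lysed with CellTiter-Glo. Luminescence was read after 30 min at room temperature.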
The nature of experiment [18]: qHTS assay for small molecule activators of the heat shock response signaling pathway - cell viability counter screen (AID 743209). Note: nearly all actives have a fitted effect of over 50% in size. In a few lines:
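Readout: CellTiter-Glo luminescence, 30 min at room temperature. System: HSE-bla HeLa cells, 1500/well, plated overnight. Treatment: compounds in DMSO, 5 h at 37 C.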

Experiment [19] can be described thus: qHTS assay for small molecule activators of the heat shock response signaling pathway (AID 743210; active = well fitted activation curve with a large enough effect in the signal ratio in the repeat runs, with a control signal flat, not every such curve was filed as active; the % refers to the signal ratio;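 note: HeLa cells with beta-lactamase reporter driven by heat shock elements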). Summed up: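 HeLa HSE-bla cells, overnight plating; cpd in DMSO 5 h, 37 C; LiveBLAzer B/G FRET substrate 2.5 h RT; fluorescence intensity read.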

Molecules are shown by their SMILES. Inconclusive results are not listed. A number with no mark means an inactive call. Activity calls are given as the source filed them. Unless noted, calls come from the whole dose curve; as a rule, active = well fitted curve in the direction sought with a large enough effect in the repeat runs; inconclusive = weak or mixed curves; inactive = no such curve, though single readings can be large; an effect the other way counts as inactive or inconclusive.
% is set by controls: 0 for no effect and ±100 for the full control effect.

Peroxisome proliferator-activated receptor gamma (Homo sapiens), sequence (P37231 whole entry, looked up): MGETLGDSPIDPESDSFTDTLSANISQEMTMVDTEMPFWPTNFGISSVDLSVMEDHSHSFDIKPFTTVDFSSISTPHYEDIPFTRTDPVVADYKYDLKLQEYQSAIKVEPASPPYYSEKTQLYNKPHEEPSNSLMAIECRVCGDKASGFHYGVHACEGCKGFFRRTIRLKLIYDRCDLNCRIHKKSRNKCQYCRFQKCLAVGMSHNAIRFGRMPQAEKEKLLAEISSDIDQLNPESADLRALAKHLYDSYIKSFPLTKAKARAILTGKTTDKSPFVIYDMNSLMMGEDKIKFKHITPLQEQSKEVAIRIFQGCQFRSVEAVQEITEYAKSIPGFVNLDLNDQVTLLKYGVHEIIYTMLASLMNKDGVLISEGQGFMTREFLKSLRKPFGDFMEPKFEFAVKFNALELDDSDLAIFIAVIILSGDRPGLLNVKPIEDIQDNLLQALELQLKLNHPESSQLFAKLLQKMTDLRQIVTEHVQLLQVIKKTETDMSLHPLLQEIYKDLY
Aromatase (Homo sapiens), sequence (P11511 whole entry, looked up): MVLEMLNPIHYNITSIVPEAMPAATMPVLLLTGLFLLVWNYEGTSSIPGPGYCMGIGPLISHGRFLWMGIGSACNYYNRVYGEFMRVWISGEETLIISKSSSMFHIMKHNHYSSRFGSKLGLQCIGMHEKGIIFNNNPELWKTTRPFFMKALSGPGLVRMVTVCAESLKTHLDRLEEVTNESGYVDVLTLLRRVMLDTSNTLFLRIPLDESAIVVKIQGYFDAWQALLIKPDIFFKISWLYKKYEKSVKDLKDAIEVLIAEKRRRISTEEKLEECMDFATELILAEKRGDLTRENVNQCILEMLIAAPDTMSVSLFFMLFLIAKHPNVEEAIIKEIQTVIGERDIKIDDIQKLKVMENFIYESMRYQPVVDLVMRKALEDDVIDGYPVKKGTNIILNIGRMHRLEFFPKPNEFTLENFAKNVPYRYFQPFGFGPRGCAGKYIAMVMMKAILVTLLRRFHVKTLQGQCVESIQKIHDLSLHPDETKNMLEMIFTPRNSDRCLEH

As for `ClSC(Cl)(Cl)Cl`, the Potency result in experiment [1], in [2], in experiment [3], in [4], in [5] and in experiment [6] was “inactive” throughout. Also, the Potency result (in experiment [7]; in experiment [8]; in experiment [9]; with Aromatase (Homo sapiens); in experiment [10]; in experiment [11]) was “inactive” in each case. Further, the Potency result in experiment [12], in [13], in experiment [14], in experiment [15], in [16] and in experiment [17] was “inactive” in each case. Besides, in experiment [18], the Potency result is “inactive”.
As to `CC(Cl)CCl` (configuration not stated), the Potency entry in experiment [1], in experiment [2], in experiment [3], in experiment [4], in experiment [5] and in experiment [6] was “inactive” throughout. Further, the Potency result (in experiment [7]; in [8]; in experiment [9]; with Aromatase (Homo sapiens); in experiment [10]; in [11]) was “inactive” in each case. Also, the Potency entry in experiment [12], in experiment [13], in experiment [14], in [16], in experiment [17] and in experiment [18] was “inactive” throughout. Besides, in experiment [19], the Potency entry is “inactive”.
For the molecule `CCN(CC)CCN1C(=O)CN=C(c2ccccc2F)c2cc(Cl)ccc21`, the Potency in experiment [1] was 29.8 µM (active); in experiment [2] it was 23.7 µM (active). The Potency result in experiment [3], in [4], in experiment [5], in experiment [6], in experiment [7] and in [8] was “inactive” in each case. For the same molecule, the Potency entry (in experiment [9]; in the experiment with Aromatase (Homo sapiens); in experiment [10]; in [12]; in [13]; in experiment [17]) was “inactive” each time. For the same molecule, the Potency entry in [18] and in experiment [19] was “inactive” throughout.
With `O=NN(CCO)CCO`, the Potency result in experiment [1], in experiment [2], in experiment [3], in experiment [4], in experiment [5] and in [6] was “inactive” each time. Besides, the Potency result (in experiment [7]; in experiment [8]; in [9]; with Aromatase (Homo sapiens); in experiment [10]; in experiment [11]) was “inactive” each time. Besides, the Potency result in experiment [12], in experiment [13], in [15], in experiment [16] and in [17] was “inactive” in each case.
In the case of `CC(Cc1ccc2c(c1)OCO2)NO` (configuration not stated), the Potency entry in experiment [1], in experiment [2], in experiment [3], in experiment [4], in experiment [5] and in experiment [6] was “inactive” throughout. For the same molecule, the Potency entry (in experiment [7]; in experiment [8]; in experiment [9]; with Aromatase (Homo sapiens); in experiment [10]; in experiment [11]) was “inactive” each time. Moreover, the Potency result in experiment [12], in experiment [13], in [14], in experiment [15], in experiment [17] and in experiment [18] was “inactive” each time.
As to `CC1CN1` (configuration not stated), the Potency entry in experiment [1], in experiment [2], in [3], in [4], in [5] and in experiment [6] was “inactive” in each case. Also, the Potency result (in experiment [7]; in experiment [8]; in [9]; with Aromatase (Homo sapiens); in [10]; in [11]) was “inactive” in each case. Further, the Potency result in experiment [12], in [13], in [15], in [16], in [18] and in experiment [19] was “inactive” in each case.
On to `CCCCC/C=C\C/C=C\C/C=C\C/C=C\CCCC(=O)NCC(=O)O`, for which, in experiment [1], the activity change, negative = cytotoxic is 12.7% [at 8.44 µM]. For the same molecule, the activity, negative = inhibition in experiment [2] was 6.65% [at 8.44 µM]; in [4] it was -29.7% [at 6.71 µM]; with Aromatase (Homo sapiens), 4.53% [at 8.47 µM]. The activation in experiment [3] is 2.19% [at 8.08 µM]; in experiment [6] it was -3.03% [at 6.71 µM]; in experiment [7], 2.37% [at 8.47 µM]; in [11], -2.57% [at 8.47 µM]; in experiment [13], -0.604% [at 7.08 µM]. The activity, negative = cytotoxicity in [5] was -15.9% [at 6.72 µM]. In addition, in experiment [8], the activity change, negative = inhibition was 0.823% [at 8.47 µM]. The results for the activity change, negative = cytotoxicity in [9] and in [10] were 0.607% [at 8.47 µM] and -2.83% [at 8.47 µM], respectively. Further, the viability change, negative = cytotoxic in experiment [12] is 8.28% [at 8.47 µM]. Besides, the Potency result in [17] was “inactive”.

Values taken from PubChem BioAssay (Tox21).
